# Experimental data: the supplement of paper PMC9177965
# Where “and” joins values, the source holds several entries; their conditions need not be identical. Equal values may be shown once.
# Test system: HT29 sg-Ctrl (RNF43 wildtype)
# Test: cell viability activity relative to DMSO (negative = inhibition); higher = more viable cells (less growth inhibition)
# Settings: 5 µM; 96 h
# Procedure: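 Broad Repurposing Library primary screen at a single dose of 5 uM. HT29 sg-Ctrl and HT29 RNF43 G659fs CRISPR-edited isogenic cells were seeded at 2500 cells/well in 384-well plates in duplicate and treated for 96 h. Viability was read by CellTiter-Glo and reported as % activity relative to DMSO, with MG132 as the positive control (negative = growth inhibition).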
row,SMILES,cell viability activity
1,CC(=O)O[C@H]1C[C@H](O[C@H]2[C@@H](O)C[C@H](O[C@H]3[C@@H](O)C[C@H](O[C@H]4CC[C@@]5(C)[C@H](CC[C@@H]6[C@@H]5C[C@@H](O)[C@]5(C)[C@@H](C7=CC(=O)OC7)CC[C@]65O)C4)O[C@@H]3C)O[C@@H]2C)O[C@H](C)[C@H]1O[C@@H]1O[C@H](CO)[C@@H](O)[C@H](O)[C@H]1O,-89.1%
2,Fc1cc(F)c2c(c1)[C@H]1C=CC[C@H]1C(c1cccnc1)N2 (stereo not given in full),-92.9% and -73.9%
3,Oc1cc(Cl)ccc1Oc1ccc(Cl)cc1Cl,-92.8%
4,C[C@]12CC[C@H](O)C[C@H]1CC[C@@H]1[C@@H]2C[C@@H](O)[C@]2(C)[C@@H](C3=CC(=O)OC3)CC[C@]12O,-79.8%
5,CO[C@H]1C[C@H](O[C@H]2CC[C@@]3(C)[C@H](CC[C@@H]4[C@@H]3CC[C@]3(C)[C@@H](C5=CC(=O)OC5)[C@@H](OC(C)=O)C[C@]43O)C2)O[C@@H](C)[C@@H]1O,-90.4%
6,CC(C)(C)c1cc(C=C(C#N)C#N)cc(C(C)(C)C)c1O,-67.3%
7,CC(=O)O[C@@]12CO[C@@H]1C[C@H](O)[C@@]1(C)C(=O)[C@H](O)C3=C(C)[C@@H](O)C[C@@](O)([C@@H](OC(=O)c4ccccc4)[C@H]21)C3(C)C,-62.6%
8,C=C(C)[C@H]1Cc2c(ccc3c2O[C@@H]2COc4cc(OC)c(OC)cc4[C@@H]2C3=O)O1,-75.8%
9,CCN(CC)CCO[C@H]1CC[C@@]2(C)C(=CC[C@@H]3[C@@H]2CC[C@]2(C)C(=O)CC[C@@H]32)C1,-52.8%
10,COc1cccc2c1C(=O)c1c(O)c3c(c(O)c1C2=O)C[C@@](O)(C(=O)CO)C[C@@H]3O[C@H]1C[C@H](N2CCO[C@H](OC)C2)[C@H](O)[C@H](C)O1,-95.3%
11,C[C@@H]1O[C@@H](O[C@H]2C[C@@H](O)[C@]3(CO)[C@H]4[C@H](O)C[C@]5(C)[C@@H](C6=CC(=O)OC6)CC[C@]5(O)[C@@H]4CC[C@]3(O)C2)[C@H](O)[C@H](O)[C@H]1O,-87.7% and -89.1%
12,CC[C@@H]1/C=C/C=C/C[C@H](C)[C@H](O)[C@](C)(O)C(=O)[C@H](C)[C@@H](O)[C@H](C)C(=O)[C@H](C)[C@@H](O)[C@H](C)/C=C/C(=O)O[C@H]2[C@@H](C)[C@@H](CC1)O[C@@]1(CC[C@@H](C)[C@@H](C[C@H](C)O)O1)[C@@H]2C,-42.2%
13,C[C@@H]1O[C@@H](O[C@@H]2C=C3CC[C@@H]4[C@H](CC[C@]5(C)[C@@H](c6ccc(=O)oc6)CC[C@]45O)[C@@]3(C)CC2)[C@H](O)[C@H](O)[C@H]1O,-87.4%
14,O=C1C=C2C=C[C@@H]3C[C@@]2(O1)[C@H]1CCCCN31,-6.19%
15,COc1cc([C@@H]2c3cc4c(cc3[C@H](O)[C@H]3COC(=O)[C@H]23)OCO4)cc(OC)c1OC,-58.2%
16,c1ccc2c(c1)[I+]c1ccccc1-2,-52.1%
17,O=Cc1cn(Cc2ccc(Cl)cc2)c2ccccc12,-88.6%
18,Oc1cccc2cccnc12,-34.8%
19,C/C1=C/C[C@@H](/C(C)=C/c2csc(C)n2)OC(=O)C[C@H](O)C(C)(C)C(=O)[C@H](C)[C@@H](O)[C@@H](C)CCC1,-42.3%
20,C=C1[C@@H](C)[C@H]2[C@H](Cc3ccccc3)NC(=O)[C@]23OC(=O)/C=C/[C@H](O)CCC[C@@H](C)C/C=C/[C@H]3[C@@H]1O,-36.1%

row,SMILES,cell viability activity
1,CCCCCCCCCCCCCCCC[n+]1ccccc1,-79.9%
2,C[C@]12CC[C@H]3[C@@H](CC[C@]4(O)C[C@@H](O)CC[C@]34C=O)[C@@]1(O)CC[C@@H]2C1=CC(=O)OC1,-75.5%
3,Clc1cccc(SC2CCNCC2)n1,-64.7%
4,COC(=O)NC(=S)Nc1ccccc1NC(=S)NC(=O)OC,-38.9%
5,Cc1sc2c(c1C)C(c1ccc(Cl)cc1)=N[C@@H](CC(=O)OC(C)(C)C)c1nnc(C)n1-2,-61.7%
6,N#CC(C#N)=NNc1cccc(Cl)c1,-68.2%
7,CC1CC(C)C(=O)C(C(O)CC2CC(=O)NC(=O)C2)C1 (stereo not given),-81.2%
8,COC(=O)C[C@](O)(CCC(C)(C)O)C(=O)O[C@@H]1C(OC)=C[C@]23CCCN2CCc2cc4c(cc2[C@H]13)OCO4,-83.6%
9,CC[C@H]1CN2CCc3cc(OC)c(OC)cc3[C@@H]2C[C@@H]1C[C@H]1NCCc2cc(OC)c(OC)cc21,-92.7% and -98.3%
10,COc1ccc(C[C@H]2NC[C@H](O)[C@H]2OC(C)=O)cc1,-95.3%
11,C[C@@]1(CO)[C@H](O)CC[C@@]2(C)[C@H]1CC[C@H]1C[C@@H]3C[C@@]12CC[C@]3(O)CO,-34.1%
12,C/C(=C\c1csc(C)n1)[C@@H]1C[C@@H]2O[C@@H]2CCC[C@H](C)[C@H](O)[C@@H](C)C(=O)C(C)(C)[C@@H](O)CC(=O)O1,-51.9%
13,CN1CCN(c2cccc3[nH]c(=O)oc23)CC1,-54.8%
14,O=[N+]([O-])C=Cc1ccc2c(c1)OCO2,-21%
15,Cn1c(COP(=O)(NCCBr)NCCBr)cnc1[N+](=O)[O-],-27.3%
16,CC(C)[C@]12O[C@H]1[C@@H]1O[C@]13[C@]1(O[C@H]1C[C@H]1C4=C(CC[C@@]13C)C(=O)OC4)[C@@H]2O,-87.8% and -92.2%
17,N#Cc1cn([C@@H]2O[C@H](CO)[C@@H](O)[C@H]2O)c2ncnc(N)c12,-89.9%
18,COc1cc2c(c(OC)c1OC)-c1ccc(OC)c(=O)cc1[C@@H](NC(C)=O)CC2,-46.1% and -57.8%
19,NC(=O)c1cn([C@@H]2O[C@H](CO)[C@@H](O)[C@H]2O)c2ncnc(N)c12,-93%
20,CC[C@@H](C(=O)[C@@H](C)[C@@H](O)[C@H](C)[C@@H]1O[C@@H]([C@@H](CC)C(=O)O)CC[C@@H]1C)[C@H]1O[C@]2(C=C[C@@H](O)[C@]3(CC[C@@](C)([C@H]4CC[C@](O)(CC)[C@H](C)O4)O3)O2)[C@H](C)C[C@@H]1C,-71.9%
